Screening results as filed in PubChem.
Rows were chosen to be rich in hits. Some 3.8% of all compounds tested hit in one or more screens of this group.
pPAFAH FP inh: pPAFAH enzyme inhibitors, primary screen, biochemical, fluorescence polarization, human; inhibition, % at 3.39 µM; recombinant pPAFAH, FP-rhodamine probe fluorescence polarization; actives 1.5% (n = 330,000); Platelet-activating factor acetylhydrolase (Homo sapiens), Q13093;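 active means inhibition above the mean inhibition across the screen plus 3 SD, cut at about 25% in these data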;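 further: inhibitors block binding of the rhodamine activity-based probe so polarization drops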
PAFAH1B2 FP inh: PAFAH1B2 enzyme inhibitors, primary screen, biochemical, fluorescence polarization, human; recombinant PAFAH1B2, FP-rhodamine activity probe; actives 1.2% (n = 340,000); AID 492953, 2010; inhibition, % at 3.39 µM;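 active means inhibition above the mean of all tested compounds plus 3 SD, cut at about 24% in these data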
Target sequence (P68402 whole entry, looked up): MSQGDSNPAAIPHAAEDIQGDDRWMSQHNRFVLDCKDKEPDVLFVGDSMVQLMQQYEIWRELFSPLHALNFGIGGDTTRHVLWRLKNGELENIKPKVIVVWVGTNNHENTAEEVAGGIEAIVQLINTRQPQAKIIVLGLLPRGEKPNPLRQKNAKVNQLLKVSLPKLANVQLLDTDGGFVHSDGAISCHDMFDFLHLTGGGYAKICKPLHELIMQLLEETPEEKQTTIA
DSG3 Ab inh: inhibitors of pemphigus antibody binding to DSG3, primary screen, biochemical, bead-based, flow cytometry, scFv-GFP; DSG3-coupled beads, scFv-anti-DSG3-GFP binding; hits give low values; AID 588358, 2011; actives 0.48% (n = 310,000); Desmoglein-3 (Homo sapiens), P32926; binding (percent of control), % at 10 µM;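 active means binding more than 3 SD below its plate's average and above zero; inconclusive means below that plate limit but binding exactly zero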;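 further: hits lower antibody fragment binding to DSG3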
PfM18AAP inh-1: PfM18AAP inhibitors, malaria aminopeptidase, primary screen, biochemical, QFRET, recombinant enzyme; inhibition, % at 7.35 µM; H-Glu-NHMec fluorogenic cleavage; M18 aspartyl aminopeptidase (Plasmodium falciparum 3D7); AID 1822, 2009; actives 1.2% (n = 290,000);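 active means inhibition above the campaign mean inhibition over all tested compounds plus 3 SD, cut at about 28% in these data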
PAFAH2 FP inh: PAFAH2 enzyme inhibitors, primary screen, biochemical, fluorescence polarization, human; recombinant PAFAH2, FP-rhodamine activity probe; inhibition, % at 3.39 µM; actives 0.99% (n = 340,000); AID 492956, 2010;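 active means inhibition above the mean over all tested compounds plus 3 SD, cut at about 30% in these data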;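 further: inhibitors block probe labeling of enzyme so polarization drops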
PAFAH1B3 inh: PAFAH1B3 enzyme inhibitors, primary screen, biochemical, fluorescence polarization, human | Platelet-activating factor acetylhydrolase IB subunit alpha1 (Homo sapiens), Q15102 | recombinant PAFAH1B3, FP-rhodamine probe | inhibition, % at 3.39 µM | actives 0.28% (n = 340,000) | AID 492972, 2010;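 active means inhibition above the screen-wide average of all tested compounds plus 3 SD, cut at about 25% in these data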
PfM18AAP inh-2: PfM18AAP inhibitors, malaria aminopeptidase, confirmation, biochemical, QFRET, recombinant enzyme, triplicate; actives 28% (n = 2,400); inhibition, % at 7.35 µM; shares compounds with PfM18AAP inh-1; H-Glu-NHMec fluorogenic cleavage;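 active means mean inhibition over replicate wells above the hit cutoff set for the earlier primary screen, cut at about 29% in these data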
CTSL1 counter: cathepsin L1 inhibitors, retest, confirmation, counter-screen for PFM18AAP inhibitor project, biochemical, QFRET, triplicate | shares compounds with PfM18AAP inh-1 | purified cathepsin L1, Z-Leu-Arg-MCA fluorescence | inhibition, % at 5.96 µM | 2,400 tested, under 10 active;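 active means average inhibition across replicates above the hit cutoff set in the earlier primary screen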
Target sequence (P07711 whole entry, looked up): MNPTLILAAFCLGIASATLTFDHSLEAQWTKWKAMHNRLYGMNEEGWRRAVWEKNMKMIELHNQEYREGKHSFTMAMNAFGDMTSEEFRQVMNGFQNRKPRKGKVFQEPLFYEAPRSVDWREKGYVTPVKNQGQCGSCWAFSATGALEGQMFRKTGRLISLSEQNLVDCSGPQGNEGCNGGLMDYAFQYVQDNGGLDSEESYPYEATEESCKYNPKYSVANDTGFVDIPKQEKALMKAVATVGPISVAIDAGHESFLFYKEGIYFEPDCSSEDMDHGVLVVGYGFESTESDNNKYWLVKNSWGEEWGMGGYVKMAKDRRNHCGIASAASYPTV
Hits are given with their value; i = inactive; ? = inconclusive; nt = not tested or not shown.

SMILES	pPAFAH FP inh	PAFAH1B2 FP inh	DSG3 Ab inh	PfM18AAP inh-1	PAFAH2 FP inh	PAFAH1B3 inh	PfM18AAP inh-2	CTSL1 counter
O=C1C2C3C=CC(C4CC34)C2C(=O)N1/N=C/c1ccc(-c2ccc(F)cc2[N+](=O)[O-])o1 (centres undefined)	i	i	i	i	i	i	nt	nt
NC(=O)C1CCN(C(=O)C(=O)c2cn(CC(=O)N3CCCC3)c3ccccc23)CC1	i	i	i	43.0	i	i	i	i
CN(Cc1cnc2nc(N)nc(N)c2n1)c1ccc(C(=O)NC(CCC(=O)O)C(=O)O)c2ccccc12 (centres undefined)	nt	i	i	nt	i	i	nt	nt
O=C(O)CCC(=O)Nc1cccc2cccnc12	i	i	i	i	i	i	nt	nt
Cc1cc(C(F)(F)F)nc(NNc2nc(C)cc(C(F)(F)F)n2)n1	nt	nt	i	nt	nt	nt	nt	nt
O=C(N/N=C/c1sc(=O)[nH]c1-[n+]1ccc2ccccc2c1)c1ccccc1[O-]	i	i	i	32.0	i	i	i	i
COc1ccc(NC(=O)c2ccc(NC(=O)CN(C)CC(=O)Nc3c(C)cccc3C)cc2)cc1	i	i	i	i	i	i	nt	nt
CSc1cccc(NC(=O)C2CCCN(S(C)(=O)=O)C2)c1 (centres undefined)	nt	nt	i	nt	nt	nt	nt	nt
O=C(CN1CCN(S(=O)(=O)c2ccc(F)cc2)CC1)c1ccc(O)c(O)c1	i	i	i	73	i	i	34	i
CC(C)[Si]1(C(C)C)OCC2OC(n3cnc4c(N)ncnc43)C(N)C2O[Si](C(C)C)(C(C)C)O1 (centres undefined)	nt	i	nt	nt	i	i	nt	nt
COc1ccc([N+](=O)[O-])cc1NCC(=O)Nc1cccc(S(=O)(=O)N2CCCC2)c1	nt	i	i	nt	i	i	nt	nt
O=C1CCCC2=C1C(c1ccc(O)c(O)c1)Nc1ccc3ncccc3c12 (centres undefined)	i	i	i	78	i	i	78	i
CCOC(=O)c1c(-c2ccc(C)o2)csc1NC(=O)CSc1ncn[nH]1	i	i	i	61	i	i	i	i
COC(=O)/C(=C/Nc1ccccc1)[N+](=O)[O-]	i	i	i	i	i	i	nt	nt
O=C1OC(Nc2ccc3c(c2)OCO3)c2ccccc21 (centres undefined)	i	i	i	45	i	i	i	i
Cc1cc(F)ccc1S(=O)(=O)Nc1ccc(O)c(Sc2ncn[nH]2)c1	i	i	i	52	i	i	i	i
COc1ccc(/C=N/n2cnn(Cc3ccccc3Cl)c2=S)cc1	i	i	i	33.7	i	i	i	i
CC(C)c1ccc(CNC(=O)C(=O)Nc2nccs2)cc1	i	i	i	i	i	i	nt	nt
Cc1cc(/C=C2\SC(=O)N(C)C2=O)c(C)n1-c1ccc(O)cc1	i	i	i	33	i	i	i	i
CCOC(=O)c1sc(=S)n(C)c1NC(=O)c1ccccc1C	i	i	i	35	i	i	i	i
Cc1nc(N)sc1-c1csc(N(C)c2ccc(O)cc2)n1	27	i	i	33	i	i	i	i
COc1ccc(CNC(=O)COC(=O)CCOc2ccccc2)cc1	i	i	i	i	i	i	nt	nt
Cc1cc(NC(=O)CSc2nnc(-c3ccc(O)cc3)o2)no1	i	i	i	38	i	i	i	i
C#CCn1c(=NC(=O)c2ccc(S(=O)(=O)N3CCc4ccccc4C3)cc2)sc2cc(S(N)(=O)=O)ccc21	i	i	i	i	i	i	nt	nt
COc1ccc(S(=O)(=O)N2CCOCC2)cc1NC(=O)c1ccc(S(=O)(=O)N2CCCCC2)cc1	nt	i	i	nt	i	i	nt	nt
SMILES	pPAFAH FP inh	PAFAH1B2 FP inh	DSG3 Ab inh	PfM18AAP inh-1	PAFAH2 FP inh	PAFAH1B3 inh	PfM18AAP inh-2	CTSL1 counter
OC1COC(c2ccccc2)OC1C1OC(c2ccccc2)OCC1O (centres undefined)	nt	i	i	nt	i	i	nt	nt
COc1ccc(NC(=O)CSCC(=O)N(C)Cc2cccc(OC)c2OC)cc1	i	i	i	nt	i	i	nt	nt
O=C1CC(c2ccccc2)=NN1c1nc(-c2ccccc2)cs1	28	i	i	33	66	i	i	i
CCCCNC(=O)C(C1CCCCC1)N(CCN(C)C)C(=O)CCCN1C(=O)NC(c2ccc(-c3ccccc3)cc2)C(C(=O)OCc2ccccc2)=C1C (centres undefined)	i	i	nt	nt	i	i	nt	nt
Cc1cc(C)c(Cn2c(=O)[nH][nH]c2=O)cc1Cn1c(=O)[nH][nH]c1=O	nt	nt	i	nt	nt	nt	nt	nt
COc1ccc(CNC(=O)C2CCCN(S(=O)(=O)c3c(C)noc3/C=C/N(C)C)C2)cc1 (centres undefined)	i	i	i	i	i	i	nt	nt
CN(C)NC1=CC(=[N+]2CCCC2)CC(C)(C)C1	i	i	i	i	i	i	nt	nt
COc1ccc(S(=O)(=O)NC2CC(C)(C)NC(C)(C)C2)cc1	i	i	i	i	i	i	nt	nt
CCCNc1c(N)c(=O)oc2ccccc12	i	i	i	48.6	i	i	i	i
Cc1cc2ccccc2c(=O)[nH]1	i	i	i	i	i	i	nt	nt
N#Cc1ccccc1CN1C(=O)S/C(=C/c2cccn2-c2ccc(C(=O)O)cc2)C1=O	i	i	i	i	i	i	nt	nt
Cc1ccnc2nc(C(=O)OCC(=O)N(C)C3CCCCC3)nn12	nt	nt	i	nt	nt	nt	nt	nt
Cc1ccccc1NC(=S)Nn1cnnc1	i	i	i	73	i	i	52	i
O=C(O)CN1CCNCCN(CC(=O)O)CCNCC1	nt	i	i	nt	i	i	nt	nt
COc1ccc(C)cc1NC(=O)Nn1cnnc1	i	i	i	62	i	i	56	i
O=S(=O)(c1ccccc1)N1CC2CC(Br)C(Br)CC21 (centres undefined)	nt	nt	i	nt	nt	nt	nt	nt
Cc1c(NC(=S)N/N=C\c2ccccc2O)c(=O)n(-c2ccccc2)n1C	i	i	i	35.9	i	i	i	i
COc1cc(/C=N/Nc2nncn2/N=C/c2ccc(O)c(OC)c2)ccc1O	i	i	i	63	i	i	42	i
CCCOc1cccc(C(=O)Nc2cccc3ncccc23)c1	i	i	i	i	i	i	nt	nt
CCc1ccc(N(C(=O)C(F)(F)F)C(C(=O)NC2CCCCC2)c2ccncc2)cc1 (centres undefined)	i	i	i	i	i	i	nt	nt
Nc1nncn1C(=O)c1ccccc1Cl	i	i	i	60.4	i	i	54.5	i
COc1cc(Cl)ccc1NC(=S)N(CCCN1CCOCC1)Cc1cn(C)c2ccccc12	i	i	i	32	i	i	i	i
CC(=O)Oc1cc2oc(=O)cc(C)c2cc1OC(C)=O	i	i	i	47	i	i	75	19
CCOc1ccccc1Nc1nnc(SCC(=O)N(C)C2CCS(=O)(=O)C2)s1 (centres undefined)	i	i	i	nt	i	i	nt	nt
